The supplement of paper PMC4466140

Tests used:
Test in all cases: SPOT peptide array binding signal intensity (averaged, normalized) (arbitrary units (background-subtracted, floor 0; scale differs between SH3 domains)); higher = stronger binding of the SH3 domain to the peptide
AgAbp1 = molecular target: AgAbp1
In short: (§1)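 GST-fused SH3 domains, from four yeast species, were produced in E. coli BL21(DE3) and captured on glutathione Sepharose. Membranes of cellulose carrying synthetic 15-mer peptides, in which cysteines had been replaced by serines, were exposed to each domain at 10 μg/ml overnight at 4°C in TBS-based blocking buffer. After anti-GST antibody, an HRP anti-mouse secondary and luminol, spots were imaged and quantified using Genespotter. Binding signal is normalized and background-subtracted spot intensity, averaged over replicates, in arbitrary units that differ between domains.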

AgBbc1 = molecular target: AgBbc1
In short: as §1

AgBem1-D1 = molecular target: AgBem1-D1
In short: as §1

AgBzz1-D1 = molecular target: AgBzz1-D1
In short: as §1

AgBzz1-D2 = molecular target: AgBzz1-D2
In short: as §1

AgCyk3 = molecular target: AgCyk3
In short: as §1

AgFus1 = molecular target: AgFus1
In short: as §1

AgHof1 = molecular target: AgHof1
In short: as §1

AgHse1 = molecular target: AgHse1
In short: as §1

AgLsb1 = molecular target: AgLsb1
In short: as §1

AgLsb4 = molecular target: AgLsb4
In short: as §1

AgMyo5 = molecular target: AgMyo5
In short: as §1

AgNbp2 = molecular target: AgNbp2
In short: as §1

AgRvs167 = molecular target: AgRvs167
In short: as §1

AgSho1 = molecular target: AgSho1
In short: as §1

AgSla1-D1-D2 = molecular target: AgSla1-D1-D2
In short: as §1

AgSla1-D3 = molecular target: AgSla1-D3
In short: as §1

CaAbp1-D1 = molecular target: CaAbp1-D1
In short: as §1

CaAbp1-D2 = molecular target: CaAbp1-D2
In short: as §1

CaBbc1 = molecular target: CaBbc1
In short: as §1

CaBem1-D1 = molecular target: CaBem1-D1
In short: as §1

CaBzz1-D1 = molecular target: CaBzz1-D1
In short: as §1

CaBzz1-D2 = molecular target: CaBzz1-D2
In short: as §1

CaCyk3 = molecular target: CaCyk3
In short: as §1

CaFus1 = molecular target: CaFus1
In short: as §1

CaHof1 = molecular target: CaHof1
In short: as §1

CaHse1 = molecular target: CaHse1
In short: as §1

CaLsb1 = molecular target: CaLsb1
In short: as §1

CaLsb4 = molecular target: CaLsb4
In short: as §1

CaMyo5 = molecular target: CaMyo5
In short: as §1

CaNbp2 = molecular target: CaNbp2
In short: as §1

CaRvs167 = molecular target: CaRvs167
In short: as §1

CaRvs167-3 = molecular target: CaRvs167-3
In short: as §1

CaSho1 = molecular target: CaSho1
In short: as §1

CaSla1-D1-D2 = molecular target: CaSla1-D1-D2
In short: as §1

CaSla1-D3 = molecular target: CaSla1-D3
In short: as §1

ScAbp1 = molecular target: ScAbp1
In short: as §1

ScBbc1 = molecular target: ScBbc1
In short: as §1

ScBem1-D1 = molecular target: ScBem1-D1
In short: as §1

ScBzz1-D1 = molecular target: ScBzz1-D1
In short: as §1

ScBzz1-D2 = molecular target: ScBzz1-D2
In short: as §1

ScCyk3 = molecular target: ScCyk3
In short: as §1

ScFus1 = molecular target: ScFus1
In short: as §1

ScHof1 = molecular target: ScHof1
In short: as §1

ScHse1 = molecular target: ScHse1
In short: as §1

ScLsb1 = molecular target: ScLsb1
In short: as §1

ScLsb2 = molecular target: ScLsb2
In short: as §1

ScLsb3 = molecular target: ScLsb3
In short: as §1

ScLsb4 = molecular target: ScLsb4
In short: as §1

ScMyo3 = molecular target: ScMyo3
In short: as §1

ScMyo5 = molecular target: ScMyo5
In short: as §1

ScNbp2 = molecular target: ScNbp2
In short: as §1

ScPex13 = molecular target: ScPex13
In short: as §1

ScRvs167 = molecular target: ScRvs167
In short: as §1

ScSho1 = molecular target: ScSho1
In short: as §1

ScSla1-D1-D2 = molecular target: ScSla1-D1-D2
In short: as §1

ScSla1-D3 = molecular target: ScSla1-D3
In short: as §1

SpAbp1-D1 = molecular target: SpAbp1-D1
In short: as §1

SpBbc1 = molecular target: SpBbc1
In short: as §1

SpBzz1-D1 = molecular target: SpBzz1-D1
In short: as §1

SpBzz1-D2 = molecular target: SpBzz1-D2
In short: as §1

SpCyk3 = molecular target: SpCyk3
In short: as §1

SpHof1 = molecular target: SpHof1
In short: as §1

SpHof1-2 = molecular target: SpHof1-2
In short: as §1

SpHof1-3 = molecular target: SpHof1-3
In short: as §1

SpHse1 = molecular target: SpHse1
In short: as §1

SpLsb1 = molecular target: SpLsb1
In short: as §1

SpLsb4 = molecular target: SpLsb4
In short: as §1

SpMyo1 = molecular target: SpMyo1
In short: as §1

SpNbp2 = molecular target: SpNbp2
In short: as §1

SpPex13 = molecular target: SpPex13
In short: as §1

SpRvs167 = molecular target: SpRvs167
In short: as §1

SpSla1-D1-D2 = molecular target: SpSla1-D1-D2
In short: as §1

SpSla1-D3 = molecular target: SpSla1-D3
In short: as §1

Measured: SPOT peptide array binding signal intensity

DTIDNVKSKIQDKEG
1: ScMyo5
21: CaBzz1-D1
2.5: CaRvs167-3
≤ 0: AgAbp1 | AgBbc1 | AgBem1-D1 | AgBzz1-D1 | AgBzz1-D2 | AgCyk3 | AgFus1 | AgHof1 | AgLsb1 | AgLsb4 | AgMyo5 | AgNbp2 | AgSho1 | AgSla1-D1-D2 | AgSla1-D3 | CaAbp1-D1 | CaAbp1-D2 | CaBbc1 | CaBem1-D1 | CaBzz1-D2 | CaCyk3 | CaFus1 | CaHof1 | CaHse1 | CaLsb1 | CaLsb4 | CaMyo5 | CaNbp2 | CaSho1 | CaSla1-D1-D2 | CaSla1-D3 | ScAbp1 | ScBbc1 | ScBem1-D1 | ScBzz1-D2 | ScCyk3 | ScFus1 | ScHof1 | ScHse1 | ScLsb1 | ScLsb2 | ScLsb3 | ScLsb4 | ScMyo3 | ScNbp2 | ScPex13 | ScRvs167 | ScSho1 | ScSla1-D1-D2 | ScSla1-D3 | SpAbp1-D1 | SpBbc1 | SpBzz1-D1 | SpBzz1-D2 | SpCyk3 | SpHof1 | SpHof1-2 | SpHse1 | SpLsb1 | SpLsb4 | SpMyo1 | SpNbp2 | SpPex13 | SpRvs167 | SpSla1-D1-D2 | SpSla1-D3
12: ScBzz1-D1
7.75: SpHof1-3
4: AgHse1
2: CaRvs167
0.5: AgRvs167

RRSKSLPTTPGIRSG
43: AgBzz1-D2
213: AgNbp2
45: AgBzz1-D1
1.75: AgSla1-D3
276: CaLsb4
348: AgBem1-D1
7.5: CaMyo5
450: CaFus1
4520: AgSho1
≤ 0: AgMyo5 | CaHof1
54: CaBem1-D1
816: AgHse1
4: AgCyk3
128: AgLsb4
1180: CaAbp1-D2
31.5: CaHse1
120: AgFus1
744: AgAbp1
216: CaBbc1
469: AgSla1-D1-D2
1220: CaAbp1-D1
104: AgBbc1
158: AgHof1
3.5: CaLsb1
50.8: AgLsb1
115: CaBzz1-D2
292: CaBzz1-D1
2.33: AgRvs167
17: CaCyk3

FPPKRKPLLRPQRSD
182: SpHof1
326: SpHse1
3: SpSla1-D3
0.5: SpBzz1-D2
5: SpCyk3
2: SpSla1-D1-D2
26: SpPex13
536: SpRvs167
1630: SpLsb4
286: SpNbp2
153: SpLsb1
16.8: SpHof1-2
22.8: SpMyo1
285: SpHof1-3

QDKEGIPPDQQRLIF
0.5: SpHof1-2
26: ScBzz1-D2
1: ScRvs167
≤ 0: AgAbp1 | AgBbc1 | AgBem1-D1 | AgBzz1-D1 | AgBzz1-D2 | AgCyk3 | AgFus1 | AgHof1 | AgHse1 | AgLsb1 | AgLsb4 | AgNbp2 | AgSho1 | AgSla1-D1-D2 | AgSla1-D3 | CaAbp1-D1 | CaAbp1-D2 | CaBbc1 | CaBem1-D1 | CaBzz1-D1 | CaBzz1-D2 | CaCyk3 | CaFus1 | CaHof1 | CaHse1 | CaLsb1 | CaLsb4 | CaNbp2 | CaRvs167 | CaSho1 | CaSla1-D1-D2 | CaSla1-D3 | ScBbc1 | ScBem1-D1 | ScCyk3 | ScFus1 | ScHof1 | ScHse1 | ScLsb1 | ScLsb2 | ScLsb3 | ScLsb4 | ScMyo3 | ScNbp2 | ScPex13 | ScSho1 | ScSla1-D1-D2 | ScSla1-D3 | SpAbp1-D1 | SpBbc1 | SpBzz1-D1 | SpBzz1-D2 | SpCyk3 | SpHof1 | SpHse1 | SpLsb1 | SpLsb4 | SpMyo1 | SpNbp2 | SpPex13 | SpRvs167 | SpSla1-D1-D2 | SpSla1-D3
0.75: AgMyo5
20: SpHof1-3
8: ScAbp1
0.333: AgRvs167
18: ScBzz1-D1
10.8: CaMyo5
7: ScMyo5
3: CaRvs167-3
